Drawing on PubChem BioAssay AID1345085 (National Center for Advancing Translational Sciences (NCATS), 2018), this text covers Potency for 33 molecules.

The assay concerns CAOV3. Kind of assay: Confirmatory qHTS for gynecologic anti-cancer compounds from libraries of approved drugs and bioactive compounds. Further: nearly all actives have a fitted effect of over 55% in size. Conditions: gynecologic cancer cell panel viability, ATPlite luminescence, 48 h; series mostly up to 57.6 µM. The essentials:
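Seeding 1,000 cells per well preceded overnight (16 h) attachment, after which 48 h drug treatment across 57.5 uM–0.977 nM (11 points) was applied. Remaining cellular ATP, detected by ATPlite luminescence, defined IC50.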
For orientation: qHTS replaces the single test concentration by a dilution series.

Results filed as inconclusive are left out. Active and inactive are the calls of the source. The call rests on the fitted dose curve; in most records, active means well fitted cell-killing curve with a large enough effect; inconclusive means small, poorly fitted or top-dose-only effect, or effect the other way; inactive means no such curve, though single readings can be large or run the other way.
Potency means the concentration at half of the fitted maximal effect.

On to `N#CC1(c2cccc(C(=O)Nc3cc(Oc4ccc5nc(NC(=O)C6CC6)sc5n4)ccc3F)c2Cl)CC1`, for which the Potency result is “inactive”.
On to `Cc1[nH]c2ccccc2c1CCNCc1ccc(/C=C/C(=O)NO)cc1`, for which the Potency was 0.685 µM (active).
Consider `CCCC(Nc1nc(-c2ccc(NC(=O)NCC)c(OC)c2)ncc1C)c1cccnc1` (stereo not drawn), for which the Potency result was “inactive”.
Then `Nc1ccccc1NC(=O)c1ccc(CNc2nccc(-c3cccnc3)n2)cc1`, with 2.73 µM (active); and `COc1cccc2c1C(=O)c1c(O)c3c(c(O)c1C2=O)C[C@@](O)(C(=O)CO)C[C@@H]3O[C@H]1C[C@H](N)[C@H](O)[C@H](C)O1`, with 2.43 µM (active); and `Cn1cc(-c2ccc3ncc(Cc4ccc5ncccc5c4)n3n2)cn1`, with “inactive”.
For `COc1cccc2c1C(=O)c1c(O)c3c(c(O)c1C2=O)C[C@@](O)(C(=O)CO)C[C@@H]3O[C@H]1C[C@H](N)[C@H](O[C@@H]2CCCCO2)[C@H](C)O1` the value was 9.68 µM (active).
For `CN(C)C1CCN(C(=O)c2ccc(NC(=O)Nc3nc(N4CCOCC4)nc(N4CCOCC4)n3)cc2)CC1` the value was 0.611 µM (active); for `C[C@]12CCC(=O)C=C1[C@@H]1C[C@@H]1[C@H]1[C@@H]3[C@@H]4C[C@@H]4[C@@]4(CCC(=O)O4)[C@@]3(C)CC[C@@H]12`, “inactive”; for `CN1C(=O)C(Cc2c[nH]c3ccccc23)NC1=S` (stereo not drawn), “inactive”.
As to `CC(C)CC(=O)Nc1n[nH]c2c1CN(C(=O)C1CCN(C)CC1)C2(C)C`, the Potency is 1.22 µM (active).
Then `CS(=O)(=O)c1ccc(C(=O)Nc2ccc(Cl)c(-c3ccccn3)c2)c(Cl)c1`, with “inactive”; and `Fc1cc(-c2cccc3ncc(-c4cnn(C5CCNCC5)c4)nc23)cc(F)c1CN1CCOCC1`, with 27.3 µM (active).
For `Cc1ccc(C(=O)Nc2cccc(C(F)(F)F)c2)cc1-c1ccc2nc(NCCN3CCOCC3)ncc2c1` the value was 24.3 µM (active); for `COc1cc(N2CCC(N)CC2)ccc1Nc1ncc(Cl)c(-c2c[nH]c3ccccc23)n1`, 3.43 µM (active).
For `CN(C)CC/C=C1\c2ccccc2COc2ccccc21` the value was “inactive”; for `CCc1cccc(CC)c1NC(=O)N1Cc2[nH]nc(NC(=O)c3ccc(N4CCN(C)CC4)cc3)c2C1`, 2.43 µM (active); for `CC[C@@]1(O)C(=O)OCc2c1cc1n(c2=O)Cc2c-1nc1ccccc1c2/C=N/OC(C)(C)C`, 0.0968 µM (active).
With `CCC1C(=O)N(C)c2cnc(Nc3ccc(C(=O)NC4CCN(C)CC4)cc3OC)nc2N1C1CCCC1` (stereo not drawn), the Potency is 4.85 µM (active).
As to `Cc1cc(CN2CCN(c3c(Br)cnc4nc(-c5ccc(N6CCN(C)CC6)cc5)[nH]c34)CC2)no1`, the Potency is 13.7 µM (active).
For `CNC(=O)c1ccccc1Nc1nc(Nc2ccc(N3CCOCC3)cc2OC)ncc1Cl` the value was 1.37 µM (active); for `O=C(NOC[C@H](O)CO)c1ccc(F)c(F)c1Nc1ccc(I)cc1F`, “inactive”; for `O=C1c2c(O)ccc(O)c2C(=O)c2c(NCCNCCO)ccc(NCCNCCO)c21`, 3.85 µM (active).
For `NS(=O)(=O)OC[C@@H]1C[C@@H](n2ccc3c(N[C@H]4CCc5ccccc54)ncnc32)C[C@@H]1O` the value was 3.06 µM (active); for `COc1cc(-c2nn(C3CCC(N4CCN(C(C)=O)CC4)CC3)c3ncnc(N)c23)ccc1NC(=O)c1cc2ccccc2n1C` (stereo not drawn), 30.6 µM (active); for `CC(C)C[C@H](NC(=O)[C@@H](NC(=O)c1cccc(-c2ccccc2)n1)[C@@H](C)O)B(O)O`, 0.172 µM (active).
For the molecule `COCCOc1ccc2c(c1)ncn2-c1ccc2cccc(N3CCC(N)CC3)c2n1`, the Potency entry was “inactive”.
For `CCc1c2c(nc3ccc(OC(=O)N4CCC(N5CCCCC5)CC4)cc13)-c1cc3c(c(=O)n1C2)COC(=O)[C@]3(O)CC`, the Potency was 19.3 µM (active).
For the molecule `CCCC(=O)O[C@]1(C(=O)CCl)[C@@H](C)C[C@H]2[C@@H]3CCC4=CC(=O)C=C[C@]4(C)[C@@]3(F)C(=O)C[C@@]21C`, the Potency result was “inactive”.
Take `CC(C)c1nn(-c2c(Cl)cccc2Cl)c2nc(Cc3ccc(OCCO)cc3)[nH]c(=O)c12`: the Potency entry is “inactive”.
Then `CC(C)C[C@H](NC(=O)[C@H](CCc1ccccc1)NC(=O)CN1CCOCC1)C(=O)N[C@@H](Cc1ccccc1)C(=O)N[C@@H](CC(C)C)C(=O)[C@@]1(C)CO1`, with 3.06 µM (active).
Consider `COc1cc2nccc(Oc3ccc(NC(=O)C4(C(=O)Nc5ccc(F)cc5)CC4)cc3)c2cc1OC`, for which the Potency is 21.7 µM (active).
Consider `NC1(c2ccc(-c3nc4ccn5c(=O)[nH]nc5c4cc3-c3ccccc3)cc2)CCC1`, for which the Potency result is “inactive”.
